High-throughput results: PubChem, National Center for Advancing Translational Sciences (NCATS)
Sampled rows, rich in hits. Any-hit rate of the full collection: about 14%.
Pf growth 48h – inhibits P. falciparum growth in the first generation, 48 h; Potency, µM (series often up to 28.7 µM), for inactives: top-dose activity change, negative = inhibition, hits mostly inhibitors; P. falciparum luciferase growth in erythrocytes, 48 h; hit rate 5.9% among 310,000; further: potency means the concentration at half of the fitted maximal effect
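First compound was added to culture medium, then infected red cells at 0.1% parasitemia and 2% hematocrit (final). After incubation at 37 C under 5% CO2, luciferase detection reagent was dispensed and light output recorded.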
Sm TGR inh – inhibitors of Schistosoma mansoni thioredoxin glutathione reductase. Q962Y6. purified TGR, DTNB reduction, TNB absorbance 405 nm. hit rate 3% among 360,000. Potency, µM (doses to about 114 µM), inactives show top-dose activity change, negative = inhibition, usual class: inhibitors; further: potency means the concentration at half of the fitted maximal effect; nearly all actives have a fitted effect of over 60% in size
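Kinetic colorimetric format: TGR-catalysed, NADPH-driven DTNB reduction monitored via TNB absorbance. Enzyme dispensed at 20 nM; compound exposure 15 min at room temperature before reaction start.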
HCMV antiviral – inhibitors of human cytomegalovirus. activity change, negative = inhibition, % at 57.5 µM. AID 1259415. hit rate 4.5% among 410,000. HFF cells, HCMV-luciferase reporter, 72 h; stronger effect = lower value; in the data active means activity change below about -60%; inconclusive means no clear call, values can overlap the other calls; inactive means above about -39%
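Compounds were evaluated in HFFs infected with an HCMV luciferase reporter virus (MOI 1 PFU/cell). Luciferase in lysates collected 72 h post infection served as the replication measure.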
Pf growth 96h – inhibits malaria parasite growth, 96 h; AID 504834; Potency, µM (doses to about 28.7 µM), inactives show at the highest dose activity change, negative = inhibition, most hits filed as inhibitors; hit rate 6.9% among 320,000; P. falciparum luciferase reporter growth, 96 h; further: potency means the concentration at half of the fitted maximal effect
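96 h incubation, 37 C, 5% CO2, of luciferase-reporter P. falciparum-infected RBCs (2% hematocrit, 0.05% parasitemia final) with test compounds; endpoint luminescence.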
Giardia FBPA inh – Giardia lamblia aldolase inhibition | A8B2U2 | purified Giardia FBPA | hit rate 0.71% among 290,000 | Potency, µM (doses to about 59.6 µM), for the others: top-dose activity, negative = inhibition, actives largely listed as inhibitors; further: potency means the concentration at half of the fitted maximal effect; nearly all actives have a fitted effect of over 55% in size
Target sequence (A8B2U2 whole entry, looked up): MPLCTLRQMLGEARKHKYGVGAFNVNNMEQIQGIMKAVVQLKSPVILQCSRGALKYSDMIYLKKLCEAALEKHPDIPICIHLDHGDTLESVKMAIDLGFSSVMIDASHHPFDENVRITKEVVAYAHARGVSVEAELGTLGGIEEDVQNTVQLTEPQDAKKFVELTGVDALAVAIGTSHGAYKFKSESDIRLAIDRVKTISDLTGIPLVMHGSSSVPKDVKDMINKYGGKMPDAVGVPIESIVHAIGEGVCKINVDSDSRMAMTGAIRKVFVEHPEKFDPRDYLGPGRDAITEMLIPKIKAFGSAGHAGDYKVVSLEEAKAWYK
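40 nM FBPA preincubated 10 min at RT with compound (up to 57.5 uM final), then substrate plus GAPDH/TPI/NAD/arsenate coupling and diaphorase/resazurin added. Fluorescence read after 20 min at RT, 525/598 nm.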
Active calls of the source: *; u = inconclusive; x = no result shown; + = active, no number. Unless noted, the call rests on the fitted dose curve; in most records, active means well fitted curve in the direction sought with a large enough effect; inconclusive means small, poorly fitted or top-dose-only effect, or another doubt; inactive means no such curve, though single readings can be large; an effect the other way counts as inactive or inconclusive. On the % scale 0 is the no-effect control and ±100 the full control effect.

SMILES | Pf growth 48h | Sm TGR inh | HCMV antiviral | Pf growth 96h | Giardia FBPA inh
Cc1cccc(C(=O)NNC(=O)c2ccccc2Br)c1 | 25.7% | 3.1% | -2.4 | 0.0% | -9.9%
CCOCCCNC(=O)c1c[nH]c2ccc(OCC)cc2c1=O | 2.33µM* | -3.9% | -30.5 | -2.2% | -1.0%
N#Cc1cccc(-c2nc(Nc3ccncc3)c3ccccc3n2)c1 | x | x | x | x | -5.8%
Cc1ccc(S(=O)(=O)CCC(=O)N(CCN2CCOCC2)c2nc3ccccc3s2)cc1 | 74.5% | 35.5µM* | 32.3 | 125.8% | x
CCOC(=O)C(N)CSC1CC(=O)N(CCc2ccccc2)C1=O (centres undefined) | 25.5% | 8.91µM* | 37.7 | 138.7% | u
COc1ccc(NC(=O)CCS(=O)(=O)c2ccc3c(c2)oc(=O)n3C)cc1OC | 4.1% | -14.0% | -17.9 | u | x
CC(C)C(=O)Nc1ccccc1C(=O)OCc1cc(=O)n2nc(C3CC3)sc2n1 | x | 5.6% | 37.5 | x | x
CN1CCN(c2c(F)cc3c(=O)c(C(=O)O)cn(CCF)c3c2F)CC1 | -0.2% | -0.7% | x | -4.1% | -7.0%
N#CC1(NC(=O)CSc2nc3ccc([N+](=O)[O-])cc3s2)CCCCC1 | 5.22µM* | -8.6% | -80.9* | u | x
O=c1c(-c2cccc(Cl)c2)nc2cncnc2n1-c1ccccc1 | x | x | x | x | -0.4%
Clc1ccccc1OCCCOc1cccc2cccnc12 | 11.8% | 2.4% | 92.5 | -74.3% | -2.3%
Cc1cc(-c2ccc([N+](=O)[O-])cc2)cc(C)n1 | x | x | -25.8 | x | x
N#Cc1cc2c(nc1S(=O)(=O)Cc1ccccc1)CCCC2 | 4.1% | 0.6% | -63.1* | 16.4% | -22.5%
N#Cc1ccc(CN2CCN(C(=O)c3ccc(S(=O)(=O)N4CCCCCC4)cc3)CC2)cc1 | 13.1µM* | -29.3% | -78.1* | u | x
O=C1C(c2ccccc2)C(c2ccccc2)NC(c2ccccc2)C1c1ccccc1 (centres undefined) | 1.85µM* | -0.7% | -3.2 | 0.0% | 5.5%
COc1ccc(CN2CCN(C(=O)c3ccc(S(=O)(=O)N4CCCCCC4)cc3)CC2)cc1 | 10.4µM* | 0.6% | -75.4* | u | x
COCC1CCCN(C(=O)c2cc(COc3cccc4cccnc34)on2)C1 (centres undefined) | -18.9% | 0.8% | 17.6 | u | x
CCOC(=O)C1(CCc2ccccc2)CCN(C(=O)C(C)n2cncn2)CC1 (centres undefined) | -1.0% | 0.0% | 0.0 | u | 4.1%
COc1ccc(OC)c(C2CC(=O)c3c([nH]c(C(=O)OC(C)C)c3C)C2)c1 (centres undefined) | x | 0.0% | -70.5* | u | 0.0%
Cc1ccc(S(=O)(=O)N(C)c2ccc(C(=O)N(C)Cc3nc4ccccc4c(=O)[nH]3)cc2)cc1 | 11.7µM* | -0.2% | -8.4 | 5.86µM* | x
CCOC(=O)CC1C(=O)NCCN1Cc1ccc(OC)c(OC)c1 (centres undefined) | 0.4% | 11.0% | -4.4 | 10.4µM* | -0.6%
O=C(CN(c1cccc(C(F)(F)F)c1)S(=O)(=O)c1ccccc1)Nc1cccc(Cl)c1 | x | 14.0% | -66.2* | x | x
CC(C)NC(=O)COC(=O)Cn1[nH]c(=O)c2ccccc2c1=O | 8.4% | -5.5% | -21.4 | 20.4% | 0.2%
COc1ccc(NS(=O)(=O)c2ccc(C(=O)N3CCN(Cc4ccccc4)CC3)cc2)cc1 | u | -6.8% | -31.3 | u | 5.7%
COc1cc(C2CC(=O)c3c([nH]c(C(=O)OCc4ccc(C)cc4)c3C)C2)cc(OC)c1OC (centres undefined) | x | -2.7% | -18.0 | x | x
SMILES | Pf growth 48h | Sm TGR inh | HCMV antiviral | Pf growth 96h | Giardia FBPA inh
CC1=C(C(=O)Nc2ccccc2)C(c2ccc(Cl)cc2)n2c(s/c(=C/c3cccc(OCC(=O)O)c3)c2=O)=N1 (centres undefined) | 1.65µM* | x | -68.2* | 4.7% | 0.6%
CCCCn1c(O)c(C(C)=NCCc2c[nH]c3ccccc23)c(=O)[nH]c1=O | u | -21.2% | -6.2 | u | 0.9%
CCCCNc1c(-c2cccnc2)nc2nc(C)cc(C)n12 | x | x | 9.6 | x | x
CCn1c(N2CCN(CC(=O)c3c(C)n(C)c4ccc(OC)cc34)CC2)nc2c1c(=O)[nH]c(=O)n2C | u | u | 9.4 | 10.4µM* | -9.8%
CC(C)(C)Nc1nc(NCc2cccnc2)nc(N2CCOCC2)n1 | 5.22µM* | -3.2% | 0.4 | u | 1.6%
Cn1c(SCC(=O)Nc2nccs2)nnc1-c1ccc(S(=O)(=O)N2CCCC2)cc1 | x | 6.2% | -18.5 | 6.57µM* | 7.5%
COc1ccccc1N1CCN(C(=O)C(=O)c2cccc([N+](=O)[O-])c2)CC1 | x | x | -5.0 | x | x
CCCN(CCC)C(=O)Cn1c(=O)n(CCC(=O)NCCc2ccccc2)c(=O)c2ccccc21 | x | -21.1% | -4.6 | 9.28µM* | -2.1%
Nc1c(C(=O)O)sc2nc(-c3ccccc3)c3c(c12)CCCC3 | 3.1% | u | -31.5 | u | 13.9%
Cc1cc(C)cc(NC(=S)NCCc2ccc(S(N)(=O)=O)cc2)c1 | -8.0% | -32.3% | 50.4 | 1.65µM* | -8.4%
CC1CCc2c(sc3ncnc(SCC(=O)N(C)C4CCS(=O)(=O)C4)c23)C1 (centres undefined) | x | x | + | x | x
C=CCOC(=O)N[C@H](/C(C(=O)OC)=C(\C)NCc1ccccc1)c1ccc2c(c1)OCO2 | x | x | x | x | 0.4%
Cc1cc(OC(=O)c2ccccc2F)c([N+](=O)[O-])c(=O)[nH]1 | 30.3% | -2.6% | 0.0 | -25.1% | x
Cc1c(C)c2cc(Cl)c(O)c(CN3CCCCC3)c2oc1=O | x | -11.0% | x | -5.1% | 1.9%
Cc1ccc(S(=O)(=O)N2Cc3ccccc3CC2C(=O)NC(C)(C)C)cc1 (centres undefined) | 2.1% | -21.3% | -0.3 | 11.7µM* | -4.4%
Cc1ccc(NC(=O)Cn2c(=O)n(CCC(=O)NCc3ccccc3Cl)c(=O)c3ccccc32)cc1 | x | 7.5% | -86.1* | x | x
Nc1c2c(nc3sc4c(c13)CCCC4)CCCC2 | u | x | -71.6* | 133.1% | -8.2%
CCC1CCCCN1C(=O)c1cc(COc2ccc(-n3cncn3)cc2)on1 (centres undefined) | 25.0% | -13.1% | -60.6* | 1.3% | x
NC(=S)N=Nc1c(O)cc(O)c2[nH]c(=O)ccc12 | x | x | 0.0 | x | x
CCOC(=O)N1CCN(Cc2c(O)ccc3ccccc23)CC1 | 90.5% | 0.282µM* | 14.4 | 24.6% | -5.9%
